Reference: ChEMBL document CHEMBL4513216, “Probing the Open Global Health Chemical Diversity Library for Multistage-Active Starting Points for Next-Generation Antimalarials” (ACS Infect Dis, 2020)
Among all 69,000 compounds or so, about 8,600 (12%) showed an effect of 50% or more. The entries come from a sample that favours strong results as a whole.

system: Plasmodium berghei; experiment: Screen against P. berghei liver stage (PbLuc), transformed with Luciferase, at 10uM; format: functional, HepG2; conditions: tested at 10 uM

Structure (SMILES)	INHIBITION
CCCOC(=O)N1CCn2nc(-c3nc4ccccc4n3C)cc2C1	61.1%
Cc1nc(CNC(=O)Nc2cc(F)ccc2N2CCN(C)CC2)no1	52.7%
CSCCC(NC(=O)c1ccccc1)C(=O)N(C)Cc1ccsc1 (stereo not drawn)	16.1%
CN1CCC(c2n[nH]c(=O)n2CC2CCCCC2)CC1	40.6%
c1ccc(CCCN2CC[C@H](c3nnc(-c4cccnc4)o3)C2)cc1	13.5%
O=C(CSC(F)(F)F)N1CCC2(CCCN(C3CCOCC3)C2=O)C1 (stereo not drawn)	-36.6%
Cc1cccn2c(CC(=O)N3CCC(Oc4ncccn4)CC3)cnc12	-30.3%
CCOC1COC2(CCN(Cc3cccnc3OC)CC2)C1 (stereo not drawn)	18.6%
CN(Cc1cccc(F)c1)C(=O)CN1CCCC(Cn2cncn2)C1 (stereo not drawn)	75.2%
CNC(=O)c1cc2c(nc1NCC(C)C)CCN(CCOC)CC2	21.1%
O=c1ccc(-n2ccnc2)nn1CCNS(=O)(=O)c1ccccc1Cl	35.1%
CCn1nc(C)c(NC(=O)CN(C)C(C)c2nccs2)c1C (stereo not drawn)	-23.4%
COCC1c2nnn(C)c2CCN1C(=O)c1ccc(OC)c(F)c1 (stereo not drawn)	44.8%
Fc1cccc(-c2nnn3c2COCC(CNCc2nccs2)C3)c1 (stereo not drawn)	47.5%
Cc1ccc(NC(=O)NCCc2ccncc2C)c(N(C)C)n1	-0.554%
Cc1noc(C)c1CN1CCc2ncnc(-c3cnn(C)c3)c2CC1	43%
CC(CN1CCOCC1)NCc1nncn1C1CCCCC1 (stereo not drawn)	28.3%
COc1cc(N(C)Cc2noc(CC(C)C)n2)ncn1	43%
CCc1nnc(CN(CC)C(=O)C2CC(=O)N(CC)C2)o1 (stereo not drawn)	39.1%
O=C(O)C1CN(c2cccc(Cl)c2)CCO1 (stereo not drawn)	-6.92%
Cc1ccc(S(=O)(=O)NC[C@H]2OC[C@@H](NCc3ccncc3)[C@@H]2O)cc1	53.2%
O=C(c1cccnc1N1CCN(CCO)CC1)N1CCCC1	43.6%
COC(=O)c1cccn1C1CCN(C(=O)c2cc(F)ccc2C)CC1	8.64%
CCNC(=O)C1CCCN(c2ccc(C#N)cc2C(F)(F)F)C1 (stereo not drawn)	26.3%
c1cncc(N2CCC3(CCCN(c4ccncc4)C3)CC2)c1	-29%
CN1CCN(C2COC3(CCN(c4ccc(C#N)cc4)CC3)C2)CC1 (stereo not drawn)	39.5%

Structure (SMILES)	INHIBITION
Cc1ccc(C(=O)N2CCC3(CCN(Cc4ccccn4)C3=O)C2)cn1 (stereo not drawn)	22.5%
Cn1c(C2CC2)nc2c1CCN(CC(=O)Nc1ccncc1)C2	-31.5%
CCN(CC)C(=O)CN(C)C1CCc2ccccc21 (stereo not drawn)	53.5%
O=C(NCc1cccnc1N1CCCCC1)c1cccs1	7.12%
CSCc1ccc(N2CCN(c3ccc(Cl)cn3)CC2)nc1	38.3%
O=C(c1n[nH]cc1Cl)N1CCOC(Cc2cccc(C(F)(F)F)c2)C1 (stereo not drawn)	75.9%
Cc1nccn1CC1CCCN(S(=O)(=O)c2cnn(C)c2)C1 (stereo not drawn)	42.5%
Cc1ccc(C(=O)N2CCC3(CC2)COC(COc2ccccn2)C3)o1 (stereo not drawn)	-9.1%
Cc1noc([C@@H](C)NCc2ccc(F)cc2)c1C(=O)O	-4.82%
CSCC(C)(O)CNC(=O)c1cc(Br)ccc1Cl (stereo not drawn)	55.4%
c1nc(N2CCOC(Cn3cncn3)C2)c2cc[nH]c2n1 (stereo not drawn)	33.8%
CN(C)CC(=O)N1CCC2(CC1)CN(Cc1ccccc1)C2	33.4%
O=C(N[C@H]1CN[C@H]2CCCO[C@H]21)c1cscn1	1.81%
CCc1cnc(N)nc1NCCC(=O)NC1CCCCC1	68.4%
COC(=O)CC(C1=Cc2ccccc2OC1)c1oc(C)cc(=O)c1O (stereo not drawn)	11.6%
CCN(CC)C(=O)CN1CCc2c(nc(C3CCNCC3)nc2NC)C1	-3.94%
CN(CC(O)C(F)(F)F)C(=O)Nc1cccc(C(F)F)c1 (stereo not drawn)	40.7%
Cc1cc(N(C)CC2COc3ccccc3O2)nc(N)n1 (stereo not drawn)	80.1%
Cc1c(C2N3CC4(C(C)C)CN2CC(C(C)C)(C3)C4=O)[nH]c(=O)[nH]c1=O (stereo not drawn)	54.3%
COc1ncc(CN2CCCC(c3[nH]ncc3S(C)(=O)=O)C2)cn1 (stereo not drawn)	7.05%
NCCn1nc(C2CCN(Cc3ccccc3)C2)c2nccnc21 (stereo not drawn)	60.5%
c1ccc(C(Cn2cccn2)Nc2cnccn2)cc1 (stereo not drawn)	31.2%
O=S1(=O)c2ccccc2C(O)CN1CCO (stereo not drawn)	-5.77%
COc1ccc(Cl)cc1Nc1nc(N)c(C(C)=O)s1	9.32%
CN(Cc1nc(Cc2cccc(C(F)(F)F)c2)no1)C(C1CC1)C1CC1	27.6%
Cc1cccc2c1N(C)C(=O)C21CC(=O)Nc2c1cnn2C(C)(C)C (stereo not drawn)	-23.9%

Structure (SMILES)	INHIBITION
Cc1cc(CNC(=O)C2CC(=O)N(CCN(C)C)C2)cc(C)n1 (stereo not drawn)	16.5%
CCOCC(=O)NC1(c2cccc(Cl)c2)CC1	57.3%
O=C(Cn1ccnc1)N1C[C@@H]2CC[C@H](Oc3ccc(Cl)cc3)[C@@H]2C1	56%
CCc1nc(CN2CCCN(C(=O)COCC3CC3)CC2)cs1	54.3%
COCCN1CCN(C(C)C(=O)Nc2ccnn2C(C)C)CC1 (stereo not drawn)	11.8%
CCc1ccc(CC)c(NCc2cnc(N3CCOCC3)nc2)c1	-36.4%
COC(=O)c1ccc(N2CCN(C(=O)c3ccn(C)c(=O)c3)CC2)cc1	54.5%
CC(C)c1nnc2n1CCN(C(C(N)=O)c1ccc(F)cc1)C2 (stereo not drawn)	20%
O=c1cc(CN2CCCC2)nc2n1CCCN(Cc1ccoc1)C2	-19.5%
CC(=O)N1CC[C@H]2[C@H](C[C@@H](Cn3cncn3)N2c2nccs2)C1	85.4%
Cn1cc(CNCCNc2ncc(Cl)cc2Cl)cn1	-14.5%
Cc1cnc(C(=O)N2CC(=O)N(c3ccccc3Cl)CC2C)cn1 (stereo not drawn)	17%
Cc1nc2c(Nc3cccc(C#N)c3)nc(N)nc2n1C	-42.8%
CS(=O)(=O)N1CCC(c2nnc3ccc(C(=O)NC4CCC4)cn23)C1 (stereo not drawn)	37.3%
CCN1CCN(C(C)CNC(=O)Nc2cnn(CC)c2)CC1 (stereo not drawn)	44.1%
CCn1nc(CNC(C)(C)CO)c(-c2ccccc2)n1	20.9%
CCN(CCOC)C(=O)c1ccc2c(c1)nc(N1CC[C@H](O)C1)n2C	1.74%
CC1CN(CC(=O)NCc2ccccn2)CCN1Cc1nccn1C (stereo not drawn)	-20.19%
CCS(=O)(=O)N1CCc2c(cccc2NC(=O)NCCOC)C1	3.95%
O=C(c1ccco1)N(CC(F)(F)F)C1CCCOC1 (stereo not drawn)	9.16%
NC(=O)c1c[nH]nc1NC(=O)c1ccc(Cl)cc1	-6.3%
O=C(CCNc1ncccn1)N1CCCN(c2nccs2)CC1	33.7%
CC(=O)Nc1nc(C2CCN(C(=O)c3ccncc3)CC2)cs1	-9.27%
O=c1[nH]nc2c(S(=O)(=O)N3CCCCCC3)cccn12	-15.2%
Cc1cc(C2CCCN(C(=O)c3ccc(OCC4CC4)nc3)C2)n[nH]1 (stereo not drawn)	20.4%
Cc1nc(N)cc(C2CCN2CCC(N)=O)n1 (stereo not drawn)	-4.87%

Structure (SMILES)	INHIBITION
O=C(c1cccc(NCc2cccc(F)c2)c1)N1CCC(O)CC1	-39.4%
CN1CCC(CN(C)C(=O)c2cc(C3CCCN3C)ccn2)CC1 (stereo not drawn)	-12.9%
Cc1cc(N2CCc3cncnc3C2)n2nc(C(F)(F)F)nc2n1	50.8%
CCNC(=O)C1(Cc2cc(-c3ccccc3)no2)CCCN(C(C)=O)C1 (stereo not drawn)	42.5%
COCCN1CCC2(CC1)CN(C(=O)c1cccs1)CCO2	-23.3%
Cc1cc(C)n(CC(=O)Nc2cc(-c3ccncc3)[nH]n2)n1	5.94%
Cc1noc(C)c1CN1C[C@H](OCC(=O)N(C)C)[C@H]2COC[C@H]21	15.3%
Cc1cccc(CN2C(=O)CCC23CCN(C(=O)NC(C)C)CC3)n1	-40.5%
CCS(=O)(=O)N1CCCC2(COCCN(c3ccccn3)C2)C1 (stereo not drawn)	56.1%
CC(C)Oc1ccc(C(=O)N2CC[C@H](O)[C@@H](n3ccnc3)CC2)cc1	26.3%
Cc1ncc(S(C)(=O)=O)c(N(C)CCCc2cnn(C)c2)n1	29.1%
O=C(NCCNc1ncccn1)N1CCN(c2nccs2)CC1	-14.6%
O=C(CCc1ccco1)NS(=O)(=O)Cc1ccon1	64%
CC(C)C(=O)N1CCCC([C@@H]2C[C@H](C(F)F)n3ncnc3N2)C1 (stereo partly drawn)	5.295%
CCc1nsc(N2CCN(C(=O)COc3ccccc3)CC2)n1	-39.2%
COCCOCC1(CNCc2ccc(F)cc2)C[C@@H](O)[C@@H](O)C1 (stereo partly drawn)	-43%
COCCC(=O)N1CCN(CC(C)C)c2nc(C)ccc2C1	7.24%
CC(C)c1nnc(NC(=O)CSCc2cc(=O)n3ccccc3n2)s1	38.9%
CN(CCc1ccccn1)C(=O)CCC1CCCN(c2ncccn2)C1 (stereo not drawn)	16.1%
COCC(=O)N(C)Cc1nc(N2CCCC2)ncc1-c1ccncc1	52%
COCCN1C(=O)CCC12CCCN(C(=O)CC1CC1)CC2 (stereo not drawn)	-15.9%
CC(C)OCCN1CCc2cncnc2C1	24.4%
CCn1cnnc1CNC(=O)N1CCN(c2nccs2)CC1	27.8%
CC(C)CC(O)C1CCN(Cc2ccc(N(C)C)nc2)CC1 (stereo not drawn)	10.6%
COc1ccc(C2=CCN(C(=O)CN(CC(N)=O)C(C)C)CC2)cc1	83.2%
